Experimental findings from PubChem BioAssay (NCI) are described below.

Compounds without any hit were thinned out: in the full panel of roughly 79,000, 15% have a hit. Unmarked numbers belong to inactive results. Active and inactive are the calls of the source. Cut-off read from the data, not from the text of the source: active = growth inhibition above about 70%; inactive = the rest.

Test [1] can be described thus: NCI Yeast Anticancer Drug Screen. Data for the rad50 strain (AID 155).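 Note: 0% = growth of vehicle-only cultures of the same strain.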 To be noted: S. cerevisiae rad50 strain growth inhibition, stronger effect = higher value. The gist of the method:
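A DNA repair-deficient yeast mutant serves as the test organism; compound-induced growth inhibition is calculated against vehicle-treated cells.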

Test [2] in a line: NCI Yeast Anticancer Drug Screen. Data for the mec2-1 strain (AID 157). Particulars: S. cerevisiae mec2-1 strain, stronger effect = higher value. The method, boiled down: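 Readout is yeast growth inhibition, normalised to vehicle-treated controls, in the mec2-1 strain exposed to compound.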
Test [3] can be described thus: NCI Yeast Anticancer Drug Screen. Data for the sgs1 mgt1 strain (AID 161).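 Note: 0% = growth of cultures given vehicle only.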 To be noted: S. cerevisiae sgs1 mgt1 strain, stronger effect = higher value. The gist of the method:
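This yeast growth screen uses a strain with defined DNA-repair lesions; compound-treated growth is compared with vehicle-treated growth.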

Test [4] can be described thus: NCI Yeast Anticancer Drug Screen. Data for the cln2 rad14 strain (AID 165).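 Note: 0% = growth equal to vehicle treated cultures.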 To be noted: S. cerevisiae cln2 rad14 strain, stronger effect = higher value. The method, boiled down: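 Relative to vehicle controls, growth inhibition of compound-treated cln2 rad14 yeast was recorded.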
Test [5] is described as follows: NCI Yeast Anticancer Drug Screen. Data for the bub3 strain (AID 167). Particulars: S. cerevisiae bub3 mutant strain, stronger effect = higher value. The gist of the method:
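Inhibition values come from growth of compound-treated mutant yeast normalised to vehicle-treated controls.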

Test [6] in a line: NCI Yeast Anticancer Drug Screen. Data for the mlh1 rad18 strain (AID 175). Particulars: S. cerevisiae mlh1 rad18 strain growth inhibition, stronger effect = higher value. The method, boiled down:
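Test agents were incubated with a yeast strain of defined genotype (DNA damage repair defect). Inhibition of growth was derived by comparison with vehicle-exposed cultures.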

[7] abbreviates: at 5.0 µM (retest, dose inferred, filed as 0.5).
The mark [8] stands for this setting: at 50.0 µM (retest, dose inferred, filed as 5.0).

Consider `O=C(Oc1c(Cl)c(Cl)c(Cl)c(Cl)c1Cl)c1ccc(Cl)cc1`, for which the growth inhibition in test [1] (setting [7]) was 25%; in test [1] (setting [8]), 99% (active); in test [1] (at 50.0 µM), 99.6% (active); in test [2] (setting [7]), 19%; in test [2] (setting [8]) it was 99% (active); in test [2] (at 50.0 µM), 99.7% (active). For the same compound, the growth inhibition in test [3] (setting [7]) was 24%; in test [3] (setting [8]) it was 99% (active); in test [3] (at 50.0 µM) it was 99% (active); in test [4] (setting [7]), 13%; in test [4] (setting [8]), 99% (active); in test [4] (at 50.0 µM), 99.7% (active). Besides, the growth inhibition was 15% in test [5] (setting [7]); 99% (active) in test [5] (setting [8]); 99.7% (active) in test [5] (at 50.0 µM); 30% in test [6] (setting [7]); 99% (active) in test [6] (setting [8]); 99.2% (active) in test [6] (at 50.0 µM).

For `N#Cc1sc2c(c1OC(=O)c1ccc(Cl)cc1)c(=O)n(-c1ccccc1)c(=S)n2-c1ccccc1`, the growth inhibition in test [1] (setting [7]) was -4%; in test [1] (setting [8]) it was -16%; in test [1] (at 50.0 µM), 1.5%; in test [2] (setting [7]) it was 5%; in test [2] (setting [8]), -24%; in test [2] (at 50.0 µM), 2.4%. For the same compound, the growth inhibition was -3% in test [3] (setting [7]); 0% in test [3] (setting [8]); -0.45% in test [3] (at 50.0 µM); 5% in test [4] (setting [7]); 6% in test [4] (setting [8]); 34.5% in test [4] (at 50.0 µM). Also, the growth inhibition in test [5] (setting [7]) is -3%; in test [5] (setting [8]), 2%; in test [5] (at 50.0 µM), 4.95%; in test [6] (setting [7]), -2%; in test [6] (setting [8]), 1%; in test [6] (at 50.0 µM) it was -7.35%.

With `CC1(C)c2ccccc2-c2nc3ccccc3cc2C1Br` (configuration not stated), the growth inhibition in test [1] (setting [7]) is -1%; in test [1] (setting [8]), 29%; in test [1] (at 50.0 µM) it was 37.6%; in test [2] (setting [7]), -4%; in test [2] (setting [8]) it was 26%; in test [2] (at 50.0 µM), 46.7%. Also, the growth inhibition in test [3] (setting [7]) is -4%; in test [3] (setting [8]), 23%; in test [3] (at 50.0 µM), 73.7% (active); in test [4] (setting [7]) it was -22%; in test [4] (setting [8]), 4%; in test [4] (at 50.0 µM) it was 44.3%. The growth inhibition in test [5] (setting [7]) was 2%; in test [5] (setting [8]), 59%; in test [5] (at 50.0 µM), 95% (active); in test [6] (setting [7]) it was -1%; in test [6] (setting [8]), 27%; in test [6] (at 50.0 µM) it was 70.5% (active).

Consider `O=C1CN(Cc2ccc(Cl)cc2)CC(=O)N2Cc3ccccc3CN12`, for which the growth inhibition in test [1] (setting [7]) was 4%; in test [1] (setting [8]) it was -3%; in test [1] (at 50.0 µM), -16.2%; in test [2] (setting [7]) it was -4%; in test [2] (setting [8]), -6%; in test [2] (at 50.0 µM), -13.8%. The growth inhibition was 4% in test [3] (setting [7]); -13% in test [3] (setting [8]); -13.2% in test [3] (at 50.0 µM); -2% in test [4] (setting [7]); 1% in test [4] (setting [8]); 5.1% in test [4] (at 50.0 µM). Besides, the growth inhibition is 6% in test [5] (setting [7]); 6% in test [5] (setting [8]); 64.2% in test [5] (at 50.0 µM); -4% in test [6] (setting [7]); -3% in test [6] (setting [8]); -11% in test [6] (at 50.0 µM).

As to `c1ccc2c(O[Si](Oc3cccc4ccccc34)(Oc3cccc4ccccc34)Oc3cccc4ccccc34)cccc2c1`, the growth inhibition is 7% in test [1] (setting [7]); 87% (active) in test [1] (setting [8]); 96% (active) in test [1] (at 50.0 µM); 0% in test [2] (setting [7]); 87% (active) in test [2] (setting [8]); 97.7% (active) in test [2] (at 50.0 µM). Further, the growth inhibition in test [3] (setting [7]) is 3%; in test [3] (setting [8]), 89% (active); in test [3] (at 50.0 µM), 97.8% (active); in test [4] (setting [7]), -5%; in test [4] (setting [8]), 71% (active); in test [4] (at 50.0 µM) it was 89.6% (active). Moreover, the growth inhibition in test [5] (setting [7]) was 3%; in test [5] (setting [8]) it was 93% (active); in test [5] (at 50.0 µM), 96.8% (active); in test [6] (setting [7]), 2%; in test [6] (setting [8]), 86% (active); in test [6] (at 50.0 µM) it was 95.8% (active).

For `CN(C)C(=S)SN(C)C(=O)Nc1ccccc1`, the growth inhibition in test [1] (setting [7]) is -5%; in test [1] (setting [8]), 96% (active); in test [1] (at 50.0 µM), 70.3% (active); in test [2] (setting [7]), -7%; in test [2] (setting [8]) it was 96% (active); in test [2] (at 50.0 µM) it was 73% (active). Further, the growth inhibition in test [3] (setting [7]) is -6%; in test [3] (setting [8]), 96% (active); in test [3] (at 50.0 µM) it was 94% (active); in test [4] (setting [7]) it was -13%; in test [4] (setting [8]) it was 95% (active); in test [4] (at 50.0 µM), -9%. The growth inhibition is -4% in test [5] (setting [7]); 95% (active) in test [5] (setting [8]); 92.2% (active) in test [5] (at 50.0 µM); -3% in test [6] (setting [7]); 96% (active) in test [6] (setting [8]); 86.1% (active) in test [6] (at 50.0 µM).

For `COc1cccc2c1C(=O)c1c(O)c3c(c(O)c1C2=O)C[C@@](O)(/C(C)=N/NC(N)=S)C[C@@H]3OC1CC(N)C(O)C(C)O1` (some centres not stated), the growth inhibition was 27% in test [1] (setting [7]); 91% (active) in test [1] (setting [8]); 95.5% (active) in test [1] (at 50.0 µM); 8% in test [2] (setting [7]); 58% in test [2] (setting [8]); 94.7% (active) in test [2] (at 50.0 µM). The growth inhibition is 3% in test [3] (setting [7]); 56% in test [3] (setting [8]); 96.3% (active) in test [3] (at 50.0 µM); 4% in test [4] (setting [7]); 38% in test [4] (setting [8]); 82.8% (active) in test [4] (at 50.0 µM). For the same compound, the growth inhibition in test [5] (setting [7]) was 4%; in test [5] (setting [8]), 60%; in test [5] (at 50.0 µM), 95.3% (active); in test [6] (setting [7]), 8%; in test [6] (setting [8]), 75% (active); in test [6] (at 50.0 µM), 95.7% (active).

With `Cc1ccc(Nc2nc3nc[nH]c3c(=O)[nH]2)cc1CO`, the growth inhibition in test [1] (setting [7]) was 2%; in test [1] (setting [8]) it was 13%; in test [1] (at 50.0 µM), -4.35%; in test [2] (setting [7]) it was 10%; in test [2] (setting [8]), 2%; in test [2] (at 50.0 µM), -12.4%. Moreover, the growth inhibition was -12% in test [3] (setting [7]); 14% in test [3] (setting [8]); -0.6% in test [3] (at 50.0 µM); -2% in test [4] (setting [7]); -4% in test [4] (setting [8]); 0% in test [4] (at 50.0 µM). The growth inhibition in test [5] (setting [7]) is 2%; in test [5] (setting [8]), -4%; in test [5] (at 50.0 µM), -8.75%; in test [6] (setting [7]), 15%; in test [6] (setting [8]), 7%; in test [6] (at 50.0 µM), 4.8%.

For the compound `COC(O)C12OC3CO[Si](C(C)C)(C(C)C)O[Si](C(C)C)(C(C)C)OC3C1Oc1nc(=O)ccn12` (configuration not stated), the growth inhibition in test [1] (setting [7]) was 10%; in test [1] (setting [8]), 98% (active); in test [1] (at 50.0 µM), 88.7% (active); in test [2] (setting [7]), 13%; in test [2] (setting [8]), 99% (active); in test [2] (at 50.0 µM), 91.7% (active). For the same compound, the growth inhibition in test [3] (setting [7]) is -25%; in test [3] (setting [8]), 98% (active); in test [3] (at 50.0 µM), 86.5% (active); in test [4] (setting [7]), 1%; in test [4] (setting [8]) it was 97% (active); in test [4] (at 50.0 µM) it was 86.7% (active). The growth inhibition was -4% in test [5] (setting [7]); 98% (active) in test [5] (setting [8]); 87.5% (active) in test [5] (at 50.0 µM); 15% in test [6] (setting [7]); 98% (active) in test [6] (setting [8]); -69.8% in test [6] (at 50.0 µM).
